Source: paper PMC5540273 (PLoS ONE, 2017)

Experiments:
Details in all cases: concentration: 1 μM, replicates: in singlicate; n = 1
[1] = test system: T1, MLK1
T1 construct: gene MAP3K9

[2] = test system: MLK2
[3] = test system: MLK3
[4] = test system: MRCKA
[5] = test system: T2, MRCKB
T2 construct: gene CDC42BPB

[6] = test system: MST1R
[7] = test system: T3, MST1
T3 construct: gene STK4

[8] = test system: T4, MST2
T4 construct: gene STK3

[9] = test system: T5, MST3
T5 construct: gene STK24

[10] = test system: MST4
[11] = test system: MTOR
[12] = test system: MUSK
[13] = test system: MYLK2
[14] = test system: MYLK4
[15] = test system: MYLK
[16] = test system: MYO3A
[17] = test system: MYO3B
[18] = test system: T6, NDR1
T6 construct: gene STK38

[19] = test system: NDR2
[20] = test system: NEK10
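Further: KINOMEscan kinase panel screen.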

Compound	%Inh [1]	%Inh [2]	%Inh [3]	%Inh [4]	%Inh [5]	%Inh [6]	%Inh [7]	%Inh [8]	%Inh [9]	%Inh [10]	%Inh [11]	%Inh [12]	%Inh [13]	%Inh [14]	%Inh [15]	%Inh [16]	%Inh [17]	%Inh [18]	%Inh [19]	%Inh [20]
COc1cccc(-c2ccc3c(NC(=O)C4CC4)n[nH]c3n2)c1 [SB-710903]	19%	0%	0%	21%	0%	29%	3%	0%	0%	0%	20%	0%	78%	6%	11%	45%	0%	10%	16%	20%
CCS(=O)(=O)c1ccc(OC)c(Nc2nccc(-c3c(-c4cccc(NC(=O)c5c(F)cccc5F)c4)nn4ncccc34)n2)c1 [GSK326180]	0%	0%	0%	24%	11%	0%	21%	28%	0%	0%	15%	11%	9%	2%	17%	30%	6%	0%	0%	21%
Cc1ccc(C)c(NC(=O)NC2CCN(c3ccnc(Nc4ccc(F)cc4)n3)C2)c1 (stereo not shown) [GSK1379720]	0%	0%	0%	11%	6%	38%	0%	0%	0%	0%	15%	5%	0%	0%	2%	5%	0%	0%	0%	9%
COC(=O)Nc1nc2cc(Oc3ccc(NC(=O)Nc4cc(C(F)(F)F)ccc4F)cn3)ccc2[nH]1.Cl.Cl [GW681170]	12%	0%	10%	16%	0%	17%	0%	0%	0%	0%	2%	99.4%	0%	0%	16%	21%	0%	20%	14%	7%
COc1cc(Nc2nccc(N3CCC(NC(=O)Nc4cccc(C(C)=O)c4)C3)n2)cc(OC)c1OC (stereo not shown) [GSK1379753]	48%	0%	45%	18%	0%	36%	89%	31%	2%	0%	0%	18%	7%	1%	17%	6%	0%	8%	0%	20%
Cn1cc(-c2ccc3c(c2)CCN3C(=O)Cc2cccc(Cl)c2)c2c(N)ncnc21 [GSK2606590]	70%	77%	73%	0%	0%	38%	97.2%	0%	17%	19%	0%	29%	71%	0%	8%	43%	21%	0%	0%	18%
Cc1cccc(Nc2nc(N[C@H]3CCNC3)ncc2C(N)=O)c1.Cl [GSK2197149]	92.9%	4%	86%	0%	0%	0%	43%	0%	31%	36%	0%	0%	0%	81%	16%	2%	0%	0%	0%	56%
Cl.NC(=O)c1cccc(Nc2nccc(Nc3ccc(Oc4c(Cl)cccc4Cl)c(Cl)c3)n2)c1 [GW659009]	0%	0%	0%	0%	0%	3%	75%	11%	0%	0%	0%	5%	0%	0%	0%	0%	0%	17%	0%	0%
CN1CCN(CCCNc2nccc(-c3c(-c4ccc(F)cc4)nn4cc(C(F)(F)F)ccc34)n2)CC1 [GW621581]	0%	22%	0%	0%	0%	8%	11%	0%	19%	0%	0%	0%	8%	0%	0%	0%	0%	10%	0%	10%
Cc1cccc(NC(=O)Nc2ccc(Oc3ncnc4ccn(C)c34)cc2)c1	2%	0%	0%	0%	0%	7%	14%	0%	0%	0%	26%	17%	0%	0%	0%	0%	5%	30%	0%	0%
COc1cc2c(cc1OCCN1CCNCC1)ncc1c3ccc(C#N)cc3[nH]c21	0%	0%	0%	6%	0%	9%	0%	60%	12%	28%	19%	0%	68%	70%	47%	0%	0%	3%	0%	20%
C[C@@H](Oc1cc(-n2cnc3cc(-c4ccnc(NCCS(C)(=O)=O)c4)ccc32)sc1C(N)=O)c1ccccc1Cl [GSK907232]	14%	20%	42%	0%	8%	57%	64%	0%	0%	4%	2%	30%	53%	2%	10%	13%	0%	0%	0%	0%
Cc1ccc(S(=O)(=O)Nc2ccc(Nc3nccc(Nc4cccc5[nH]ncc45)n3)cc2)cc1 [GSK581271]	0%	0%	0%	7%	0%	35%	46%	0%	11%	0%	5%	12%	17%	50%	0%	9%	0%	0%	0%	3%
COCCOCCOc1cc2ncc3c4ccc(C#N)cc4[nH]c3c2cc1OC	22%	0%	53%	12%	24%	0%	12%	76%	0%	0%	0%	6%	54%	72%	33%	10%	0%	60%	0%	0%
Cc1ccc(C(=O)Nc2ccc(Nc3ccnc4cc(-c5nccs5)ccc34)cc2O)cc1.Cl [GW494702]	0%	0%	0%	1%	0%	34%	0%	5%	3%	0%	6%	4%	11%	0%	0%	34%	6%	2%	9%	0%
c1ccc(-c2n[nH]cc2Nc2ccnc3ccccc23)nc1 [GW694077]	11%	0%	0%	18%	0%	12%	0%	0%	0%	0%	11%	7%	0%	99.9%	22%	25%	0%	0%	4%	95.7%
O=c1[nH]cc(-c2ccc(N3CCOCC3)cc2)c2sc(-c3cn[nH]c3)cc12 [GSK2276055]	0%	0%	0%	0%	0%	31%	0%	32%	29%	0%	8%	0%	3%	48%	18%	53%	0%	30%	29%	0%
COc1cc(Nc2nccc(N3CCC(NC(=O)c4cc5ccccc5s4)C3)n2)cc(OC)c1OC (stereo not shown) [GSK1379760]	58%	46%	53%	11%	0%	39%	9%	0%	11%	100%	34%	1%	13%	3%	0%	17%	0%	12%	0%	18%
CN1CCN(Cc2cccc(-c3ccc4c(Nc5ccc(Oc6ccccc6)cc5)ccnc4c3)c2)CC1 [GW578342]	4%	5%	4%	0%	0%	35%	12%	0%	3%	0%	15%	17%	0%	0%	13%	28%	0%	14%	25%	0%
CN(C)S(=O)(=O)c1cc(-c2ccc3nccc(-c4cccc(S(N)(=O)=O)c4)c3c2)cnc1N [GSK1669921]	0%	22%	0%	0%	0%	32%	20%	2%	5%	6%	100%	16%	0%	11%	35%	0%	1%	17%	0%	9%
